This is a sample that favours compounds with a hit; in the whole collection about 2.3% have one here.
LEDGF integ inh: blocks HIV-1 LEDGF/p75-dependent DNA integration. TR-FRET IN-LEDGF/p75 DNA integration, Eu/Cy5. 370,000 compounds, 0.64% hits. inhibition, % at 3.7 µM;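 active means inhibition above the screen-wide mean plus 3 SD, cut at about 13% in these data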;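 further: signal is the Cy5 over europium emission ratio at 671 and 618 nm; 0% = plate median of compound wells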
MBD2 DNA inh: MBD2-methylated oligo binding inhibition; TR-FRET, MBD2 binding to methylated oligonucleotide; inhibition, % at 4.4 µM; 370,000 compounds, 0.31% hits; in the data active means inhibition above about 13%
UHRF1 MBD2 ctr: blocks human UHRF1 binding to methylated DNA; Q96T88; UHRF1 binding to methylated oligo, TR-FRET; inhibition, % at 4.4 µM; 370,000 compounds, 0.75% hits; AID 687016;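 further: UHRF1 SRA domain binding a hemimethylated CpG hairpin DNA probe; 0% = median of test compound wells and 100% = reference inhibitor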
PLC-beta3 inh: blocks human PLC-beta3 enzyme activity; Q01970; Purified PLC-beta3, fluorogenic substrate, fluorescence; inhibition, % at 12.2 µM; 370,000 compounds, 0.18% hits; AID 720704; in the data active means inhibition above about 11%;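 further: 0% = median of compound wells on plate and 100% = full blocker control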
PLC-gamma1 inh: blocks human PLC-gamma1 enzyme activity; P19174; purified PLC-gamma1, fluorogenic substrate, fluorescence; inhibition, % at 12.2 µM; 370,000 compounds, 0.84% hits; in the data active means inhibition above about 9.5%
UHRF1 ctr MBD2: inhibits human UHRF1 binding to methylated oligonucleotide, MBD2 counter-screen | shares compounds with MBD2 DNA inh | TR-FRET | inhibition, % at 4.4 µM | 1,000 compounds, 25% hits | AID 720530;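 further: UHRF1 SRA domain binding a labeled hemimethylated CpG hairpin DNA; 0% = vehicle only and 100% = reference inhibitor with vehicle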
MBD2 confirm: MBD2-DBD methyl-DNA binding inhibition, TR-FRET confirmation | TR-FRET MBD2-DBD binding to methylated oligonucleotide | inhibition, % at 4.4 µM | 1,000 compounds, 26% hits | AID 720531 | shares compounds with MBD2 DNA inh; in the data active means inhibition above about 14%
Starred values were filed as active, the others as inactive; . = no result given. Unless noted, no stated cut-off is given here; in the data, active means inhibition above about 21%; inactive means the rest.

SMILES	LEDGF integ inh	MBD2 DNA inh	UHRF1 MBD2 ctr	PLC-beta3 inh	PLC-gamma1 inh	UHRF1 ctr MBD2	MBD2 confirm
CC1(c2nnnn2Cc2ccccc2)CCC(=O)N1CCc1ccccc1F (configuration not stated)	-3	15*	22*	-4	5	13	6
COc1ccc(/C=C/C(=O)c2ccc3c(c2)OCO3)cc1OC	0	4	-3	-52	-35	.	.
O=C(COc1ccc(Br)cc1Cl)NC1CCCCC1	-1	-1	2	-1	0	.	.
COc1cccc(N2CCN(S(=O)(=O)c3cc4c(cc3Cl)NC(=O)CO4)CC2)c1	7	-8	-2	7	2	.	.
Nc1ncnc2oc(-c3ccco3)c(-c3ccco3)c12	86*	81*	92*	-100	-66	53*	39*
CN(C)C(=O)c1ccccc1Sc1ccc(Cl)cc1Cl	1	-3	-1	1	-3	.	.
CCCc1nc2ccc(C(=O)OC)cn2c1Cc1cccc(F)c1	4	17*	26*	-54	-43	10	5
CCOC(=O)Nc1nc(-c2ccc(Cl)cc2Cl)cs1	6	13*	20	1	4	26*	8
CS(=O)(=O)Cc1cc(N2CCCC2)nc(-c2ccccc2)n1	0	20*	-1	-7	-5	6	3
O=c1ccc2[n+]([O-])c3ccc(O)cc3oc-2c1	61*	28*	78*	-197	-130	73*	31*
COc1cc(Cl)c(C)cc1NC(=O)CSc1sc2c(O)cc(=O)[nH]c2c1C#N	11	17*	33*	-34	-9	17	6
COC(=O)CC[C@H](/C=C/C(=O)OC(C)(C)C)Sc1ccc(C(C)(C)C)cc1	4	0	-1	2	3	.	.
Cn1c(SCC(=O)Nc2nc3c(s2)CCCC3)nnc1-c1ccccc1	-5	-5	-3	2	-2	.	.
CC1CCCCC1NC(=O)COC(=O)c1c2c(nc3ccccc13)/C(=C\c1ccco1)CC2 (configuration not stated)	27*	7	20	-48	-37	.	.
CC(C)(N[C@@H](Cc1ccccc1)C(=O)NCCc1c[nH]c2ccccc12)C(=O)NC1CCCCC1	-1	-2	1	2	3	.	.
N=C1C(c2nc3ccccc3s2)=C(O)CN1NC(=O)c1c[nH]c2ccccc12	-1	15*	-21	-7	-2	-12	22*
COc1ccc(CN2C(=O)CCC2(C)c2nnnn2-c2c(C)cccc2C)cc1OC (configuration not stated)	0	2	-4	2	3	.	.
O=S1(=O)c2ccc(Br)cc2OC[C@@H](Cc2ccccc2)N1Cc1cn(Cc2ccccc2)nn1	-3	2	0	-1	3	.	.
COC(=O)[C@]12C[C@H](CC(=O)NCc3cccs3)C(=O)N(Cc3ccco3)C1=C[C@H](C1CCCC1)O[C@@H]2C	1	-1	-3	2	1	.	.
N#C/C(=C/c1ccncc1)c1nc2ccccc2c(=O)[nH]1	-3	-1	-1	-79	-52	.	.
CCN(CC#CCC1(O)c2ccccc2-c2ccccc21)CCO	0	7	19	0	1	.	.
c1ccc(-c2csc(Nc3cccnc3)n2)nc1	-3	27*	-3	-5	-4	0	2
CC1(C(=O)NCc2ccccc2)Cc2c(-c3ccccc3)ccnc2O1 (configuration not stated)	2	1	66*	5	5	.	.
CCn1cc(/C=C(\NC(=O)c2ccccc2OC)C(=O)NCCN2CCOCC2)c2ccccc21	-4	16*	-1	-9	-6	4	1
CCN(CC)C(=O)CC[C@H]1CC[C@]2(CCCN(Cc3cccnc3)C2)O1	-2	3	-2	-2	-3	.	.

Source: PubChem (The Scripps Research Institute Molecular Screening Center)
